Source: PubChem BioAssay (The Scripps Research Institute Molecular Screening Center)
M1 antag = human CHRM1 antagonism. CHO-K1 hM1, Fluo-8 calcium fluorescence, ACh EC80 antagonist. inhibition, % at 3 µM. 360,000 compounds, 1.3% hits;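 active = percent inhibition above its own plate's cutoff, namely the mean of that plate's compound wells plus 3 SD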;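 also: peak over basal fluorescence ratio during 140 s after agonist addition; 0% = ACh EC80 plus DMSO and 100% = DMSO alone without agonist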
Target sequence (P11229 whole entry, looked up): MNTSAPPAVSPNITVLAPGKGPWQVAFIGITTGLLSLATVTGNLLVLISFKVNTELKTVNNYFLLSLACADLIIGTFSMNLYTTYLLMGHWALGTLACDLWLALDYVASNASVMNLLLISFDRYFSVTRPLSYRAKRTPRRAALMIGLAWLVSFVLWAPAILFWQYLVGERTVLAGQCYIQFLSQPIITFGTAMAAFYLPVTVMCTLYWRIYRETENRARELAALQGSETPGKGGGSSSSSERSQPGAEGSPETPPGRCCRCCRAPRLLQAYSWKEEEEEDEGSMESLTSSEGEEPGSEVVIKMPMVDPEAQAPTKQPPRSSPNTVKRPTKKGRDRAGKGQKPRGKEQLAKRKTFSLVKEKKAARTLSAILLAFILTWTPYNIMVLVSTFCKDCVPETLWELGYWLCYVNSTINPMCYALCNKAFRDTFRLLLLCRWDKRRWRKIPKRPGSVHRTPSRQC
CHO-K1 Ca antag = M1 antagonist counterscreen hit in parental CHO-K1 cells. 360,000 compounds, 0.6% hits. AID 602250. inhibition, % at 3 µM. ATP-induced calcium, Fluo-8 fluorescence;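 active = inhibition above a per-plate cutoff, the plate's mean sample inhibition plus 3 SD, cut at about 24% in these data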;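 also: 0% = DMSO plus EC80 ATP and 100% = DMSO alone without ATP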
M1 ag parental = nonselective activator or artifact in parental CHO-K1 cells; Fluo-8 calcium fluorescence; scaled to maximal ATP response, vehicle zero; activation, % at 3 µM; 360,000 compounds, 0.48% hits; in the data active = activation above about 15%;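 also: untransfected CHO-K1 host cells lacking M1 receptor as counterscreen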
CHRM1 agonist = agonists of human M1 muscarinic receptor; CHO-K1 hM1, Fluo-8 calcium fluorescence, agonist mode; 0% DMSO, 100% acetylcholine EC100; activation, % at 3 µM; 360,000 compounds, 0.33% hits; AID 588814;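 active = activation above the run's mean compound activation plus 3 SD, cut at about 16% in these data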;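 also: peak over basal fluorescence ratio within a 140 s kinetic read after compound addition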
M1 PAM parental = counter-screen for M1 PAMs: effect in parental CHO-K1 cells; AID 602247; activation, % at 3 µM; ATP EC20, Fluo-8 calcium fluorescence; 0% at ATP EC20, 100% at ATP max; 360,000 compounds, 0.02% hits;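 active = activation above the run cutoff, the mean activation of all test compounds plus 3 SD, cut at about 40% in these data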;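 also: peak over basal fluorescence ratio in a 140 s read after ATP addition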
CHRM1 PAM = positive allosteric modulators of human M1 muscarinic receptor; P11229; CHO-K1 hM1, Fluo-8 calcium fluorescence, ACh EC20; 0% = ACh EC20, 100% = maximal ACh; activation, % at 3 µM; 360,000 compounds, 0.088% hits; AID 588819; in the data active = activation above about 19%, passing the limit was not always enough
* = called active by the depositor; . = no result given; ! = not active in a repeat. Sampled rows, rich in hits. Any-hit rate of the full collection: about 2.3%.

SMILES	M1 antag	CHO-K1 Ca antag	M1 ag parental	CHRM1 agonist	M1 PAM parental	CHRM1 PAM
CC1CCC(CN2CCN=C2Nc2ccccc2)CC1 (configuration not stated)	34*	3	0	-11	-13	-17
CSc1ccc(CN(C)C(=O)c2cc(=O)[nH]c3ccccc23)cc1	-4	-11	7	-1	4	2
CSCCC(NC(=O)c1ccc(Cl)cc1Cl)C(=O)NCc1ccccn1 (configuration not stated)	-12	35*	0	-3	17	7
N#CCCN(C(=O)COC(=O)c1ccc(Cl)nc1)c1ccc2c(c1)OCCO2	-3	13	0	-2	-1	2
CCOc1ccc(NC(=O)CN(C)C(=O)Cc2ccc3c(c2)OCCO3)cc1OCC	-16	-1	1	-5	4	4
Cc1ccc(S(=O)(=O)N2[C@@H](c3ccccc3F)C(C(=O)O)=CC[C@H]2c2cccc(Cl)c2)cc1	3	-11	1	-5	13	2
CCC1CCCCN1S(=O)(=O)c1ccc(S(=O)(=O)N(Cc2ccccn2)CC2CCCO2)cc1 (configuration not stated)	9	-8	3	-12	13	-17
Nc1nc(N2CCN(c3ccccn3)CC2)nc2ccccc12	36*	7	1	-9	-23	-29
Cc1noc(C)c1NC(=O)N(C)C[C@H]1OCCCC[C@@H](C)Oc2ccc(NC(=O)c3ccccc3)cc2C(=O)N([C@H](C)CO)C[C@@H]1C	6	5	0	17*	-7	-14
Cc1cccc(NC(=S)NC2CCSc3ccccc32)c1 (configuration not stated)	20	-9	2	-5	-1	-13
CCOC(=O)[C@]12CCCC=C1N(Cc1ccc(Cl)cc1Cl)C(=O)[C@H](CC(=O)NCC13CC4CC(CC(C4)C1)C3)C2	.	-7	0	.	-3	.
CCCC(C(=O)Nc1ccc(S(=O)(=O)N2CCOCC2)cc1)c1ccccc1 (configuration not stated)	7	1	19*	20*	16	1
CN(C)CC#CCOC(c1ccccc1)c1ccccc1	80*	-12	0	7	-6	-20
O=C(NC(c1ccc(-c2ccccc2)cc1)c1cnccn1)C1CCN(CCN2C(=O)c3ccccc3C2=O)CC1 (configuration not stated)	21	30*	0	-4	-14	-12
O=C(Nc1ccccc1Cl)Nc1ccccc1Cl	-9	-10	1	-4	22	5
CNc1cc(-c2cccc(N(C)C)c2)ncn1	-3	-4	0	-2	7	1
CCOC(=O)c1sc(NC(=O)CSc2nc(C)cc(C)n2)c(C#N)c1C	-7	-3	0	-2	9	5
CCN(CC)C(=S)SC1CCCCN(C(=O)c2ccccc2)C1=O (configuration not stated)	-9	-4	0	-5	6	1
OCCC1CN(Cc2ccsc2)CCN1C1CCCC1 (configuration not stated)	43*	-16	1	-7	4	-2
COC(=O)c1ccc(OC(=O)c2ccc(OC)c(OC)c2)c(OC)c1	-2	-3	1	-3	9	2
CCOC(=O)c1cn(Cc2ccc(C)cc2)c2cc(F)ccc2c1=O	-10	6	-1	17*	-16	18
Cc1ccc2cccc(NC(=S)NC(=O)c3c(Br)cnn3C)c2n1	19	26*	0	-2	-8	-7
N#Cc1ccccc1Sc1ccccc1C(=O)Nc1ccccc1	1	-11	2	-4	15	-1
CN1CCC(N(C)C(=S)Nc2ccc(F)cc2)CC1	3	-4	0	-4	4	4
O=C1Nc2c(ccc(Cl)c2Cl)C(=O)C1(F)c1ccccc1 (configuration not stated)	-2	-1	3	-4	17	2
SMILES	M1 antag	CHO-K1 Ca antag	M1 ag parental	CHRM1 agonist	M1 PAM parental	CHRM1 PAM
COc1ccccc1NC(=O)C(=O)N1CCCC1	8	-5	16*	-4	18	0
O=C(OCCN1C(=O)c2cccc3c(N4CCOCC4)ccc(c23)C1=O)c1ccccc1Cl	44*	23	18*	15	-7	-24
O=[N+]([O-])c1ccc(NCCCNS(=O)(=O)c2ccccc2)c(Cl)c1	1	-3	9	-8	12	-3
CCc1ccccc1NC(=O)N1C2CCCC1CC(NC(=O)C(C)(C)C)C2 (configuration not stated)	48*	-7	0	-6	-7	-16
CC(OC(=O)CC1CC2CCC1C2)C(=O)Nc1cccc(S(=O)(=O)N2CCOCC2)c1 (configuration not stated)	-26	7	1	6	3	24*
COc1cc(NC(=O)C2(C)CCN2C(C)C)cc(OC)c1OC (configuration not stated)	-9	2	0	-3	9	8
O=C(NC1CCCCCC1)C1CC(=O)N(Cc2ccccc2)C1 (configuration not stated)	-6	6	0	-4	11	6
NC(=O)CC(NC(=O)c1cccc(Br)c1)c1ccc(NC2CCN(Cc3ccccc3)CC2)c([N+](=O)[O-])c1 (configuration not stated)	46*	-14	1	-11	11	-26
O=C(NCc1ccccc1)C(c1ccccc1)N(Cc1ccc2c(c1)OCO2)C(=O)Cc1cccs1 (configuration not stated)	45*	6	4	1	4	-15
O=C1CC(O)(C(F)F)Oc2ccc3ccccc3c21 (configuration not stated)	5	0	0	-4	10	-1
CN(C)S(=O)(=O)c1cccc(C(=O)NCC(=O)NC2CCN(Cc3ccccc3)CC2)c1	34*	15	0	-13	-25	-16
O=C(NCCN1CCOCC1)c1ccc2c(c1)N(Cc1ccc(Cl)cc1)C(=O)CS2	28*	-23	3	-11	-3	-29
O=[N+]([O-])c1ccccc1/C=C/CN1CCCCC1CO (configuration not stated)	9	-10	1	-7	15	-12
COc1cc(CCC(N)c2cccc(O)c2)cc(OC)c1OC (configuration not stated)	-5	-2	0	-3	-15	3
CCN1C(=O)N[C@@H](c2cccc(F)c2)C(C(C)=O)=C1C	-24	-13	1	4	9	31*
COCCN(CC(=O)Nc1cccc(C)c1C)C(=O)c1cc(-c2ccncc2)nc2ccccc12	34*	0	6	-1	-7	-17
COc1ccc(Nc2cc(Nc3cc(OC)c(OC)c(OC)c3)ncn2)cc1	-4	-19	4	-6	9	4
COc1ccccc1C(CNC(=O)C(C)(C)Oc1ccc(Cl)cc1)N1CCCC1 (configuration not stated)	89*	12	1	-8	-2	-27
CC(C(=O)NCC1(c2ccccc2)CCCC1)N1CCOCC1 (configuration not stated)	-3	-5	1	-7	10	-2
